Laboratory results reported in PubChem BioAssay AID1347056 (Sanford-Burnham Center for Chemical Genomics, 2019).
Out of some 360,000 compounds screened, about 3,600 (1%) were called active. Many of the other results were omitted from the sample, so actives are more common in it than they were. A number with no mark means an inactive call.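 How the source made its calls: active means compounds whose plate-normalised and pattern-corrected inhibition of the luciferase reporter signal at the single screening dose is 50% or more; inactive means the rest.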

Test: inhibitors of TROY-driven NF-kB signaling, primary screen, Q293 LMP1-TROYcd cells, NF-kB luciferase, uHTS (AID 1347056)
Details: Q293 LMP1-TROYcd NF-kB luciferase reporter, 4 h; at 10 µM; hits give high values

SMILES	inhibition
Cc1cccnc1C(NC(=O)C1CCN(Cc2ccc(Cl)c(Cl)c2)CC1)c1ccc(Cl)cc1 (centres undefined)	4.08%
COc1cc(C(=O)OCC(=O)N(CC(C)C)C2CCS(=O)(=O)C2)ccc1OCC(C)C (centres undefined)	6.44%
Cc1cccc(N2CCN(C(c3ccccc3)c3nnnn3CC3CCCO3)CC2)c1C (centres undefined)	-7.74%
COc1ccc(CNC(=O)CCC(=O)Nc2nnc(C(C)C)s2)cc1	-5.09%
O=C(NCc1nnc(SCC(=O)N2CCC(Cc3ccccc3)CC2)o1)c1ccco1	3.48%
COc1cccc(CNc2nc(NCc3cccs3)nc3ccsc23)c1	57.2% (active)
Cc1ccc(S(=O)(=O)N(C)C)cc1NC(=O)C(C)OC(=O)c1ccc2ccccc2n1 (centres undefined)	-2.57%
Cc1cc(C(C)(C)C)cc(C)c1N	2.63%
Cc1sc(NC(=O)C2=COCCO2)c(C#N)c1C	-29.2%
Cc1cc(OCc2ccc(C(=O)Nc3ccc(C(=O)O)cc3)o2)ccc1Cl	-33.7%
CC(=O)c1ccc(-c2cnc3c(NC=O)cc(-c4cccc(NS(C)(=O)=O)c4)cn23)cc1	22.6%
COc1ccc(C(=NN)c2ccc(OC)cc2)cc1	-42.8%
Cc1ccccc1OCC(=O)Nc1ccc(N2CCN(C(=O)C(C)C)CC2)c(Cl)c1	52.5% (active)
CCCS(=O)(=O)N1CCC(C(=O)NCCc2ccc(OC)c(OC)c2)CC1	0.11%
CC1CCc2c(sc(NC(=O)c3ccc(Cn4cc(Br)cn4)o3)c2C(N)=O)C1 (centres undefined)	-4.02%
C/C(=N\Nc1nc(Nc2ccccc2)nc(N2CCOCC2)n1)c1cccs1	-8.45%
O=C(/C=C/Sc1ncn[nH]1)c1ccc(Cl)cc1	66% (active)
CCC(Oc1ccccc1C)C(=O)Nc1ccc(S(=O)(=O)Nc2cc(C)on2)cc1 (centres undefined)	-0.38%
O=C1COc2ccc(C(=O)CSc3ccc(Br)cc3)cc2N1	6.67%
Cc1cccc(CNS(=O)(=O)c2ccc(-c3cnc(C4CC4)o3)cc2)c1	15.4%
Cc1cc(NS(=O)(=O)c2ccc(NC(=O)c3cccnc3)cc2)nc(C)n1	9.3%
CN(c1ccccc1)S(=O)(=O)c1ccc(Cl)c(C(=O)OCC(N)=O)c1	-2.16%
CCCCOc1ccc(CON(C(C)=O)C(C)=O)cc1Cl	-35.4%
O=C(CN(c1cc(C(F)(F)F)ccc1Cl)S(=O)(=O)c1ccccc1)NCc1cccnc1	0.66%

SMILES	inhibition
C/C(=C\c1ccccc1)C1NC(=O)c2c(sc3c2CCCC3)N1 (centres undefined)	67.6% (active)
COc1ccccc1C(=O)NC(=S)NC12CC3CC(CC(C3)C1)C2	14.8%
CC(=O)Nc1cncc(-c2ccccc2CO)n1	-15.3%
Cc1ccc(C(=O)N/C(=C\c2ccc(F)cc2)C(=O)NCCN2CCOCC2)cc1	-5.95%
CCN1CCN(CCNC(=O)c2ccc3c(c2)NC(=O)/C(=C\c2cccc(Cl)c2)S3)CC1	2.74%
COc1ccc(-c2cc3c(c4c2ccn4C)C2CCC3C2)cn1 (centres undefined)	8.35%
c1ccc(Cc2c(-c3ccco3)nc3c4ccccc4ccn23)cc1	3.44%
O=C(CC(O)(C(F)(F)F)C(F)(F)F)Nc1ccc(Cl)c(Cl)c1	59.2% (active)
CC(=O)c1cc(CN2CCC(n3nccc3NC(=O)c3ccccc3Cl)CC2)cs1	-6.73%
O=C(Nc1ccccc1Cl)/C(Cl)=C(\Cl)S(=O)c1ccccc1 (centres undefined)	86.9% (active)
Cc1cc(C(=O)COC(=O)CNC(=O)c2ccc(F)cc2)c(C)n1Cc1ccco1	71.1% (active)
CCOC(=O)[C@]12CCC=C1N(CCC1=CCCCC1)C(=O)[C@H](CC(=O)NCc1ccc(C)o1)C2	-3.05%
CC1O[C@@H](OC2C(O)C(C)O[C@H](OC(=O)[C@]34CCC(C)(C)C[C@H]3C3=CCC5[C@@]6(C)CC(O)C(O[C@@H]7OC(CO)C(O)[C@@H](O)[C@@H]7O)[C@@](C)(C(=O)O)C6CC[C@@]5(C)[C@]3(CO)CC4)C2O[C@H]2OC(C)[C@@H](O[C@@H]3OCC(O[C@@H]4OC(CO)C(O)[C@H](O)C4O)[C@@H](O)[C@@H]3O)[C@H](O)C2O)C(O)C(O)C1O (some centres undefined)	5%
O=C(O)c1ccc(Cn2cnc3c(=S)nc[nH]c32)cc1	12.2%
Cn1cnc2c1c(=O)n(Cc1ccccc1C#N)c(=O)n2C	2.82%
Cc1ccc(N(C(=O)C(F)(F)F)C(C(=O)NC2CCCCC2)c2ccncc2)cc1C (centres undefined)	-2.62%
Fc1ccc2[nH]c3c(N4CCSCC4)ncnc3c2c1	59.8% (active)
O=C1CSC(=O)N1CCOCCN1C(=O)CSC1=O	-11.1%
Cc1ccnc(NC(=O)C(C)N2C(=O)c3ccccc3C2=O)c1 (centres undefined)	-1.82%
Cc1nc(Nc2ccccc2F)c2nnn(Cc3ccccc3Cl)c2n1	-1.4%
COc1cc(/C(=C/c2ccccc2)c2ccccc2)c2c(c1)oc1ccccc12	0.46%
Cc1cccc(N2CCN(S(=O)(=O)c3ccc(-c4cc(C)no4)s3)CC2C)c1 (centres undefined)	-15%
O=C(COc1ccc([N+](=O)[O-])cc1)Nc1cccc(C(=O)Nc2ccccc2C(=O)O)c1	13.9%
O=C(Nc1ccc(Br)c2cccnc12)c1ccc(Cn2cc([N+](=O)[O-])cn2)o1	-32.5%

SMILES	inhibition
O=C(Nc1nnc(COc2ccccc2)s1)Nc1ccccc1F	-7.72%
COc1cccc(CNc2nc(NCc3ccccc3OC)nc3ccsc23)c1	53.4% (active)
CCOC(=O)C(=Cc1ccccc1)C(=O)c1ccccc1	55% (active)
CN1C(=O)/C(=C/C=C2\SCCN2C)OC1=S	-2.27%
Cc1ccc(CSc2nc(-c3ccccc3)c(C#N)c(=O)[nH]2)cc1	54% (active)
CN1CCCN(S(=O)(=O)c2ccc3c(c2)OCCO3)CC1	-12.9%
COc1ccc(-c2c(C)cc3oc(=O)cc(-c4ccccc4)c3c2C)cc1F	-22%
CN1OC[C@@H]2CN(S(=O)(=O)c3cccc4ccccc34)[C@H](c3ccc(N4CCCCC4)cc3)C[C@@H]21	14.6%
COc1ccc(N2CCN(C(=O)CNC(=O)c3ccc(C(C)(C)C)cc3)CC2)cc1	-17.8%
CCCC(C(=O)NC1CCCC1)N(C(=O)Cn1nnc(-c2ccc(C)o2)n1)c1cccc(O)c1 (centres undefined)	-5.35%
COc1ccc(CNC(=O)CN(Cc2ccc(Cl)cc2)S(C)(=O)=O)cc1	6.51%
COc1ccc(C(=O)/C=C/Nc2ccccn2)cc1	72.4% (active)
CN(C)CCNC(=O)c1ccc(Cl)c2cc3ccccc3nc12	51.8% (active)
CC(=O)c1cccc(NC(=S)N2CCN(S(C)(=O)=O)CC2)c1	-9.61%
CCC[C@H]1CCCC/C=C\CCCC(=O)OCCN1C(=O)OC(C)(C)C	12.2%
CCc1nc2ccc(C(=O)N3CCN(S(=O)(=O)CC)CC3)cn2c1N(C=O)CCC(C)C	0.5%
O=C(CN1C(=O)c2ccccc2S1(=O)=O)N1CCc2ccccc21	89.1% (active)
Cc1ccc2c(c1)N(CC(=O)N1CCCC(C)C1)C(=O)CO2 (centres undefined)	-0.08%
C=CC[n+]1c(-c2ccc(C)cc2)csc1NNC(=O)Nc1ccccc1	25.5%
CCCc1cc(=O)[nH]c(SCC(=O)Nc2sc3c(c2C#N)CCCC3)n1	-13.3%
O=C(O)c1cc(S(=O)(=O)N(Cc2ccccc2)c2cccc(C(F)(F)F)c2)ccc1Cl	3%
O=C(Nc1ccc(Cl)cc1)c1cc2nc(C3CC3)cc(C(F)(F)F)n2n1	-25.1%
O=C(COC(=O)Cn1[nH]c(=O)c2ccccc2c1=O)Nc1c(Cl)cccc1C(F)(F)F	-7.36%
CCCCCc1nnc(NC(=O)c2ccc(=O)n(C)n2)s1	-18.4%

SMILES	inhibition
CC(C)(C)OC(=O)NCCCCCC(=O)N/N=C/c1coc2ccccc2c1=O	-22.3%
C=CCC1(CC=C)CCCN1C(=O)CC1C(=O)NCCN1Cc1ccccc1OC (centres undefined)	-17.8%
O=C(COC(=O)c1ccccc1)c1ccc2c(c1)OCCO2	80.8% (active)
O=C(C1CCC(=O)N(C2CC2)C1)N1CCN(c2ccc(Cl)cc2)CC1 (centres undefined)	-7.66%
O=C(NCCN1CCOCC1)c1ccc(/C=C2\Sc3ccccc3N(Cc3ccc(F)cc3)C2=O)cc1	51% (active)
COc1cc([C@H](Cc2ccccc2)NC(C)=O)oc(=O)c1	-27%
Cc1cc(Cl)c(S(=O)(=O)N(C)C)cc1OCC(N)=O	0.31%
O=C(Cn1c(NCCO)nc2ccccc21)c1ccc(Cl)cc1Cl	22.3%
CCN(CC)C(=O)C1CCC(C)(C(=O)O)C1(C)C (centres undefined)	7.66%
COCCCNC(=O)C1CCC(CNS(=O)(=O)c2ccc(OC)cc2)CC1 (centres undefined)	-8.61%
Cc1ccc(CC(=O)Nc2cccc(C#N)c2)cc1	5.18%
COc1cccc(CCNC(=O)c2cccc(NC(=O)C3=C(C)OCCS3)c2)c1	13.6%
CCOC(=O)[C@]12CCC=C1N(Cc1ccco1)C(=O)[C@H](CC(=O)N1CCSCC1)C2	-1.7%
COc1cccc(C(=O)OCc2cc(=O)oc3c(C)c(C)ccc23)c1OC	54.5% (active)
O=C(Nc1cccc(S(=O)(=O)Nc2ccc(Cl)cc2)c1)c1ccc2c(c1)OCCO2	56.2% (active)
O=C(NCC(=O)N1CCN(c2ccccc2F)CC1)c1cccs1	-32.6%
Cc1nnc(OCC(=O)NCCC2=CCCCC2)c2ccccc12	-8.28%
O=C(c1ccc2c(c1)N(Cc1ccc(F)cc1)C(=O)c1ccccc1S2(=O)=O)N1CCN(c2ccccn2)CC1	11.9%
COc1ccc2c(c1)c(=Cc1ccc(N(C)C)cc1)c1cc(-c3ccccc3)[n+](C)n12	69.4% (active)
N#CC1=C(N)Oc2cc(N)ccc2C1c1ccccc1 (centres undefined)	13.9%
Cc1ccc(OCCCC(=O)Nc2ccc(N3CCOCC3)cc2)cc1	6.99%
O=S(=O)(c1ccc(Br)cc1)N1CCC(c2nc3ccccc3[nH]2)CC1	2%
